Measured values taken from PubChem BioAssay (NCI).
About 79,000 compounds went through this panel and 15% of them were active in at least one assay; those are over-represented in the sample as a whole. Active and inactive are the calls of the source. Cut-off read from the data, not from the text of the source: active = growth inhibition above about 70%; inactive = the rest.

Experiments:
[1] = NCI Yeast Anticancer Drug Screen. Data for the rad52 strain (AID 147);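 note: 0% = growth of vehicle-treated control cultures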; settings: S. cerevisiae rad52 mutant growth inhibition, hits give high values
In short: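 Genetically altered yeast (DNA damage repair defect) treated with compound; inhibition calculated relative to vehicle.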

[2] = NCI Yeast Anticancer Drug Screen. Data for the wt1 strain (AID 149);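 note: 0% = growth of vehicle-treated wt1 cultures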; settings: S. cerevisiae wt1 strain (SPY 50644) growth inhibition, hits give high values
In short: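 The wt1 strain was treated with compounds, and growth was compared with vehicle-treated cultures to give inhibition.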

[3] = NCI Yeast Anticancer Drug Screen. Data for the rad50EPP+ strain (AID 151);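 note: 0% = growth of vehicle-treated control cultures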; settings: S. cerevisiae rad50 mutant strain, hits give high values
In short: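 Strain rad50EPP+; compound exposure; % growth inhibition vs vehicle.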

[4] = NCI Yeast Anticancer Drug Screen. Data for the mgt1 strain (AID 153); settings: S. cerevisiae mgt1 mutant growth inhibition, hits give high values
In short: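 Read-out: yeast growth inhibition vs vehicle control. Strain mgt1, drawn from a panel altered in DNA damage repair or cell cycle control.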

[5] = NCI Yeast Anticancer Drug Screen. Data for the rad50 strain (AID 155);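 note: 0% = growth of vehicle-only cultures of the same strain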; settings: S. cerevisiae rad50 strain growth inhibition, hits give high values
In short: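 Cells are treated with compound, grown, and their growth is then scored against vehicle-only cultures of the same repair-deficient yeast strain.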

[6] = NCI Yeast Anticancer Drug Screen. Data for the mec2-1 strain (AID 157); settings: S. cerevisiae mec2-1 strain, hits give high values
In short: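 Cells of the genetically defined mec2-1 yeast strain are incubated with test compound. Inhibition of growth is calculated against vehicle-treated controls.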

[7] = NCI Yeast Anticancer Drug Screen. Data for the rad14 strain (AID 159);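 note: 0% = growth of vehicle-treated control cultures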; settings: S. cerevisiae rad14 strain growth inhibition, hits give high values
In short: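 Readout: yeast growth inhibition, referenced to vehicle-only cultures. Strain bears a defined alteration in DNA damage repair.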

[8] = NCI Yeast Anticancer Drug Screen. Data for the sgs1 mgt1 strain (AID 161);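 note: 0% = growth of cultures given vehicle only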; settings: S. cerevisiae sgs1 mgt1 strain, hits give high values
In short: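 Inhibition of yeast growth, normalised to vehicle-treated controls, is reported for a strain bearing genetic alterations in DNA damage repair.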

[9] = NCI Yeast Anticancer Drug Screen. Data for the CLN2oe strain (AID 163);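 note: 0% = growth of vehicle-only control cultures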; settings: S. cerevisiae CLN2oe strain, hits give high values
In short: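 Strain altered in cell-cycle control, incubated with compound; growth compared to solvent-treated controls.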

[10] = NCI Yeast Anticancer Drug Screen. Data for the cln2 rad14 strain (AID 165);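 note: 0% = growth equal to vehicle treated cultures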; settings: S. cerevisiae cln2 rad14 strain, hits give high values
In short: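 The screen exposed genetically defined yeast (cln2 rad14) to test compounds and scored growth inhibition relative to vehicle-treated controls.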

[11] = NCI Yeast Anticancer Drug Screen. Data for the bub3 strain (AID 167); settings: S. cerevisiae bub3 mutant strain, hits give high values
In short: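 Part of a panel of yeast mutants defective in DNA damage repair or cell cycle regulation. Each strain is grown with compound, and inhibition is calculated relative to solvent-treated cultures.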

[12] = NCI Yeast Anticancer Drug Screen. Data for the wt2 strain (AID 169);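 note: 0% = growth of vehicle-treated yeast cultures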; settings: S. cerevisiae wt2 strain growth inhibition, hits give high values
In short: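 Steps: yeast strain treated with compound; growth recorded; inhibition calculated relative to cultures given vehicle alone.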

[13] = NCI Yeast Anticancer Drug Screen. Data for the mlh1 strain (AID 171);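 note: 0% = growth of vehicle-treated control cultures of the same strain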; settings: S. cerevisiae mlh1 strain growth inhibition, hits give high values
In short: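 Yeast screen: mutant strain plus compound, growth scored against vehicle control wells.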

[14] = NCI Yeast Anticancer Drug Screen. Data for the mlh1 rad18 strain (AID 175); settings: S. cerevisiae mlh1 rad18 strain growth inhibition, hits give high values
In short: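 Compound-treated yeast growth, normalised to vehicle controls. Strain bears defined DNA repair mutations.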

[15] = NCI Yeast Anticancer Drug Screen. Data for the rad18 strain (AID 177); settings: S. cerevisiae rad18 mutant growth inhibition, hits give high values
In short: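 Inhibition values reflect reduced yeast growth compared with vehicle-treated controls, using a strain engineered with a DNA damage repair defect.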

[16] = NCI Yeast Anticancer Drug Screen. Data for the sgs1 strain (AID 173);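 note: 0% = growth of vehicle-only control cultures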; settings: S. cerevisiae sgs1 mutant, hits give high values
In short: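 Inhibition of yeast growth served as the measure. The mutant strain was treated with each compound, and growth was normalised to cultures receiving vehicle alone.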

[17] = at 5.0 µM (retest, dose inferred, filed as 0.5)
[18] = at 50.0 µM (retest, dose inferred, filed as 5.0)

Measured: growth inhibition

CCC(=O)OC1CCn2c1nc1c2C(=O)C(C)=C(N2CC2)C1=O (stereo unspecified)
active: [1]; at 100.0 µM 82% | [5]; [18] 87% | [5]; at 100.0 µM 78% | [6]; at 50.0 µM 70.4% | [7]; at 100.0 µM 79% | [8]; at 50.0 µM 71.4% | [14]; [18] 73% | [15]; at 3.7 µM 75% | [15]; at 11.0 µM 87% | [15]; at 33.0 µM 90% | [15]; at 100.0 µM 91%
inactive: [1]; at 1.2 µM -5% | [1]; at 3.7 µM 26% | [1]; at 11.0 µM 17% | [1]; at 33.0 µM 41% | [2]; at 1.2 µM 4% | [2]; at 3.7 µM -7% | [2]; at 11.0 µM -11% | [2]; at 33.0 µM -8% | [2]; at 100.0 µM 2% | [3]; at 1.2 µM 12% | [3]; at 3.7 µM 1% | [3]; at 11.0 µM -9% | [3]; at 33.0 µM 7% | [3]; at 100.0 µM 25% | [4]; at 1.2 µM 7% | [4]; at 3.7 µM -7% | [4]; at 11.0 µM -1% | [4]; at 33.0 µM 6% | [4]; at 100.0 µM 16% | [5]; at 1.2 µM 18% | [5]; at 3.7 µM -3% | [5]; [17] 48% | [5]; at 11.0 µM 18% | [5]; at 33.0 µM 34% | [5]; at 50.0 µM 55.8% | [6]; at 1.2 µM -7% | [6]; at 3.7 µM -2% | [6]; [17] 38% | [6]; at 11.0 µM 6% | [6]; at 33.0 µM 20% | [6]; [18] 64% | [6]; at 100.0 µM 64% | [7]; at 1.2 µM 8% | [7]; at 3.7 µM 7% | [7]; at 11.0 µM 14% | [7]; at 33.0 µM 38% | [8]; [17] 20% | [8]; [18] 66% | [9]; at 1.2 µM -41% | [9]; at 3.7 µM -44% | [9]; at 11.0 µM -43% | [9]; at 33.0 µM -39% | [9]; at 100.0 µM -19% | [10]; [17] 14% | [10]; [18] 54% | [10]; at 50.0 µM 57.6% | [11]; at 1.2 µM 9% | [11]; at 3.7 µM -3% | [11]; [17] -24% | [11]; at 11.0 µM -9% | [11]; at 33.0 µM -14% | [11]; [18] -11% | [11]; at 50.0 µM -7.05% | [11]; at 100.0 µM 13% | [12]; at 1.2 µM -30% | [12]; at 3.7 µM -35% | [12]; at 11.0 µM -29% | [12]; at 33.0 µM -19% | [12]; at 100.0 µM 16% | [13]; at 1.2 µM 5% | [13]; at 3.7 µM 24% | [13]; at 11.0 µM -11% | [13]; at 33.0 µM -10% | [13]; at 100.0 µM 24% | [14]; [17] 45% | [14]; at 50.0 µM 69% | [15]; at 1.2 µM 60%

O=[N+]([O-])c1cc([As](Br)c2ccc(O)c([N+](=O)[O-])c2)ccc1O
active: [1]; at 11.0 µM 99% | [1]; at 33.0 µM 99% | [1]; at 100.0 µM 98% | [2]; at 3.7 µM 70% | [2]; at 11.0 µM 99% | [2]; at 33.0 µM 98% | [2]; at 100.0 µM 98% | [3]; at 33.0 µM 74% | [3]; at 100.0 µM 99% | [4]; at 3.7 µM 88% | [4]; at 11.0 µM 100% | [4]; at 33.0 µM 99% | [4]; at 100.0 µM 99% | [5]; at 3.7 µM 89% | [5]; [17] 99% | [5]; at 11.0 µM 99% | [5]; at 33.0 µM 99% | [5]; [18] 99% | [5]; at 50.0 µM 99.5% | [5]; at 100.0 µM 98% | [6]; at 3.7 µM 93% | [6]; [17] 99% | [6]; at 11.0 µM 99% | [6]; at 33.0 µM 100% | [6]; [18] 99% | [6]; at 50.0 µM 99.8% | [6]; at 100.0 µM 100% | [7]; at 11.0 µM 100% | [7]; at 33.0 µM 100% | [7]; at 100.0 µM 99% | [8]; [17] 99% | [8]; [18] 99% | [8]; at 50.0 µM 99.5% | [9]; at 11.0 µM 93% | [9]; at 33.0 µM 98% | [9]; at 100.0 µM 98% | [10]; [17] 98% | [10]; [18] 99% | [10]; at 50.0 µM 99.5% | [11]; at 1.2 µM 97% | [11]; at 3.7 µM 98% | [11]; [17] 93% | [11]; at 11.0 µM 97% | [11]; at 33.0 µM 98% | [11]; [18] 99% | [11]; at 50.0 µM 99.5% | [11]; at 100.0 µM 99% | [13]; at 3.7 µM 75% | [13]; at 11.0 µM 99% | [13]; at 33.0 µM 100% | [13]; at 100.0 µM 100% | [16]; at 3.7 µM 90% | [16]; at 11.0 µM 99% | [16]; at 33.0 µM 99% | [16]; at 100.0 µM 99% | [14]; [17] 99% | [14]; [18] 99% | [14]; at 50.0 µM 99.8% | [15]; at 3.7 µM 85% | [15]; at 11.0 µM 99% | [15]; at 33.0 µM 99% | [15]; at 100.0 µM 98%
inactive: [1]; at 1.2 µM 15% | [1]; at 3.7 µM 57% | [2]; at 1.2 µM 10% | [3]; at 1.2 µM 0% | [3]; at 3.7 µM 3% | [3]; at 11.0 µM 26% | [4]; at 1.2 µM 28% | [5]; at 1.2 µM 28% | [6]; at 1.2 µM 60% | [7]; at 1.2 µM 31% | [7]; at 3.7 µM 69% | [9]; at 1.2 µM 16% | [9]; at 3.7 µM 22% | [13]; at 1.2 µM 31% | [16]; at 1.2 µM 33% | [15]; at 1.2 µM 26%

Nc1nnc(N)n1-n1c(N)nnc1N
inactive: [1]; at 1.2 µM -2% | [1]; at 3.7 µM -2% | [1]; at 11.0 µM -1% | [1]; at 33.0 µM 0% | [1]; at 100.0 µM 10% | [2]; at 1.2 µM -1% | [2]; at 3.7 µM 2% | [2]; at 11.0 µM -2% | [2]; at 33.0 µM -2% | [2]; at 100.0 µM 2% | [3]; at 1.2 µM 1% | [3]; at 3.7 µM 0% | [3]; at 11.0 µM -5% | [3]; at 33.0 µM -14% | [3]; at 100.0 µM -16% | [4]; at 1.2 µM -3% | [4]; at 3.7 µM -4% | [4]; at 11.0 µM -4% | [4]; at 33.0 µM -2% | [4]; at 100.0 µM 1% | [5]; at 1.2 µM -3% | [5]; at 3.7 µM -1% | [5]; [17] -8% | [5]; at 11.0 µM -3% | [5]; at 33.0 µM 1% | [5]; at 50.0 µM 56.1% | [5]; at 100.0 µM 9% | [6]; at 1.2 µM 1% | [6]; at 3.7 µM 3%
active: [5]; [18] 92%
